NR2F2 inh: NR2F2 transcriptional activity inhibitors, primary screen, cell-based, luciferase reporter, HEK293T, luminescence | HEK293T NGFI-A luciferase reporter | 0.7% of 370,000 active | inhibition, % at 8.6 µM;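 active = inhibition above a per-plate cutoff, mean inhibition of test wells between control levels plus 3 SD, cut at about 38% in these data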;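 note: cells cotransfected with COUP-TFII expression vector driving the NGFI-A reporter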
NCOA3 inh: SRC3 coactivator transcriptional activity inhibitors, primary screen, cell-based, luminescence; 0.17% of 360,000 active; inhibition, % at 3.6 µM; Nuclear receptor coactivator 3 (Homo sapiens), Q9Y6Q9; HEK293 GAL4-SRC3 luciferase reporter;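 active = inhibition above a per-campaign cutoff, the mean of all compounds plus 3 SD, cut at about 60% in these data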;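 note: higher means less SRC3-driven luciferase light from the GAL4 reporter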
Target sequence (Q9Y6Q9 whole entry, looked up, the tested form may be a part): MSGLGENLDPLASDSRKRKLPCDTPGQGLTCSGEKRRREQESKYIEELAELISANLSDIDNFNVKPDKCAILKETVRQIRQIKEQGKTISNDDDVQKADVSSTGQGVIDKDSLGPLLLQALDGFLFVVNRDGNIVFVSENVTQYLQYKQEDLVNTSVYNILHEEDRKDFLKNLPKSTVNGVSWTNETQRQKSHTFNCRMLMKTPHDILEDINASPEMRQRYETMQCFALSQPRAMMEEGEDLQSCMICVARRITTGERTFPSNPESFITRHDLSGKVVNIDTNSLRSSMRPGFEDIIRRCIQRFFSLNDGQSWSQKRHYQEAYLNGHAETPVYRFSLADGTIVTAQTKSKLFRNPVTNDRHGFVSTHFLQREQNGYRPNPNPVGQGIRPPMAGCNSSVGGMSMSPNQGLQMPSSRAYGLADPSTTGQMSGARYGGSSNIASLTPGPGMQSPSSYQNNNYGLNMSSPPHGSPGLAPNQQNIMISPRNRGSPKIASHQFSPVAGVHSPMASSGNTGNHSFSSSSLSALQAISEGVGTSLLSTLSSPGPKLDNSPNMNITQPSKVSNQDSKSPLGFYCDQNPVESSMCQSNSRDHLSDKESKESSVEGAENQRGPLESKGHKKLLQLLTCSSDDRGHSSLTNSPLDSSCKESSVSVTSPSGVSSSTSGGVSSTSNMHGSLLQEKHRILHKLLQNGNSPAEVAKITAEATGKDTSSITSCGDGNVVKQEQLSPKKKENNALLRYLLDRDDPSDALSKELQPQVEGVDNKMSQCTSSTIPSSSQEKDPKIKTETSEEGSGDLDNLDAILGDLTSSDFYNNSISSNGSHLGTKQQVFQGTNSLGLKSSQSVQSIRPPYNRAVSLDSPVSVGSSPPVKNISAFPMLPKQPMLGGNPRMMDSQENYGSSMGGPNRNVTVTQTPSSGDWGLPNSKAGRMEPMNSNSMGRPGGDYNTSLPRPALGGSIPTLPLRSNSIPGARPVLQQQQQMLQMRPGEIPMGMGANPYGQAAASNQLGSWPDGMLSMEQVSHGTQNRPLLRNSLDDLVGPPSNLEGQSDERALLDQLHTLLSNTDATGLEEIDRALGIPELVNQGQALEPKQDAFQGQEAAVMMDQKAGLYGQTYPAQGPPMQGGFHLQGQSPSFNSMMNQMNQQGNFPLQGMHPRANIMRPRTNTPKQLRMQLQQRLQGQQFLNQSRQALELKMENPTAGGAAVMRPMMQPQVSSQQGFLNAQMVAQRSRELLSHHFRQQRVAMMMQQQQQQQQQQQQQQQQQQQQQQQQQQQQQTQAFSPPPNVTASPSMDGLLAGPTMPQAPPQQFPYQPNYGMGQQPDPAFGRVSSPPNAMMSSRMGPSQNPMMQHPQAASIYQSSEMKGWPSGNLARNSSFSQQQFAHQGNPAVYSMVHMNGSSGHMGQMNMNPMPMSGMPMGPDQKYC
NCOA1 inh: SRC1 coactivator transcriptional activity inhibitors, primary screen, cell-based, luminescence; HEK293 GAL4-SRC1 luciferase reporter; inhibition, % at 3.6 µM; 0.12% of 360,000 active; AID 588354, 2011;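 active = inhibition above the campaign mean plus 3 SD, with each screening campaign given its own cutoff, cut at about 60% in these data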
NR5A2 inv ag: LRH-1 (NR5A2) inverse agonists, primary screen, cell-based, luminescence, HEK293T, StAR-luciferase reporter | Nuclear receptor subfamily 5 group A member 2 (Homo sapiens), O00482 | LRH-1 transfected, 24 h | inhibition, % at 3.6 µM | 0.13% of 360,000 active | AID 602396, 2012;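 active = inhibition above the mean inhibition of all tested compounds plus 3 SD, cut at about 73% in these data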
GalR3 antag: GalR3 antagonists in HEK293 cells, primary screen, cell-based, fluorescence readout; 0.44% of 360,000 active; inhibition, % at 3 µM; Galanin receptor type 3 (Homo sapiens), O60755; AID 651719, 2012; HEK293 GalR3-CNG cAMP membrane potential fluorescence; galR3 body fused to GalR1 C-terminus;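 active = inhibition above the screen-wide average plus 3 SD, cut at about 13% in these data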;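 note: forskolin and galanin both at EC90 stimulate the cells; cAMP rise reported by CNG channel membrane potential dye signal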
SRC2 inh: inhibition of GAL4-SRC2 driven luciferase reporter, primary screen, SRC2 inhibitor project, cell-based, luminescence; Nuclear receptor coactivator 2 (Homo sapiens), Q15596; HEK293 GAL4-SRC2 luciferase reporter; inhibition, % at 9 µM; 0.17% of 370,000 active; AID 651957, 2012;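 active = inhibition above the mean inhibition of all tested compounds plus 3 SD, set per campaign, cut at about 52% in these data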
A number is an active result. Shown are actives, neighbours in structure and some others; about 1.1% of the full set was active somewhere.

Results for O=C1C(Nc2ccc(O)cc2)=C/C(=N/S(=O)(=O)c2cccs2)c2ccccc21 ?
NR2F2 inh: 78; NCOA3 inh: 90; NCOA1 inh: 88; NR5A2 inv ag: 86; GalR3 antag: inactive; SRC2 inh: 71

How did C=CCn1c(C)cc(C(=O)CN2C(=O)c3ccccc3S2(=O)=O)c1C do in these assays?
NCOA3 inh: 88.0; NCOA1 inh: 87.4; NR5A2 inv ag: 88.2

What do the screens show for `O=C(c1ccccc1)C12COc3ccccc3C1ON=C2c1ccccc1` (stereo unspecified)?
NR2F2 inh: inactive; GalR3 antag: inactive; SRC2 inh: inactive

Results for COc1ccc(NC(=O)/C(Cl)=C(/Cl)S(=O)Cc2ccc(Cl)cc2)cn1 (stereo unspecified) ?
NR2F2 inh: 66; NCOA3 inh: inactive; NCOA1 inh: inactive; NR5A2 inv ag: inactive; GalR3 antag: 35; SRC2 inh: 64

What do the screens show for `COC(=O)C1=C(C)N(Cc2ccccc2C(F)(F)F)C(=NCc2cccc(C(F)(F)F)c2)NC1CCc1ccccc1` (stereo unspecified)?
NR2F2 inh: inactive; GalR3 antag: inactive; SRC2 inh: inactive

What do the screens show for `COc1ccc(CC(=O)Nc2cccc(-c3nnc(-c4ccc(C)cc4)o3)c2)cc1OC`?
NR2F2 inh: inactive; NCOA3 inh: inactive; NCOA1 inh: inactive; NR5A2 inv ag: inactive; GalR3 antag: inactive; SRC2 inh: inactive

How did CCOc1ccc(C2NC(=O)Cc3cc(OC)c(OC)cc32)cc1 (stereo unspecified) do in these assays?
NR2F2 inh: inactive; NCOA3 inh: inactive; NCOA1 inh: inactive; NR5A2 inv ag: inactive; GalR3 antag: inactive; SRC2 inh: inactive

What do the screens show for `Cc1cc(=O)[nH]c(SCC(=O)Nc2ccc(Cl)cc2)n1`?
NR2F2 inh: inactive; SRC2 inh: inactive

What do the screens show for `O=C(Nc1cccc(S(=O)(=O)NC2=NCCC2)c1)c1ccccc1`?
NR2F2 inh: inactive; NCOA3 inh: inactive; NCOA1 inh: inactive; NR5A2 inv ag: inactive; GalR3 antag: inactive; SRC2 inh: inactive

How did CCCc1cc(=O)oc2c3c(cc(OCC(=O)NCc4ccccn4)c12)OC(C)(C)CC3 do in these assays?
NR2F2 inh: inactive; NCOA3 inh: inactive; NCOA1 inh: inactive; NR5A2 inv ag: inactive; GalR3 antag: 16.4; SRC2 inh: inactive

Results for COC(=O)C1CN(Cc2ccc(F)cc2)CCS(=O)(=O)N1Cc1ccc(F)cc1 (stereo unspecified) ?
NR2F2 inh: inactive; SRC2 inh: inactive

How did COc1cccc(/C=N/NC(=O)c2c(C)nc3ccc(Br)cn23)c1O do in these assays?
NCOA3 inh: 79; NCOA1 inh: 78; NR5A2 inv ag: 99

How did O=C1C(Nc2ccccc2)=C/C(=N/S(=O)(=O)c2cccs2)c2ccccc21 do in these assays?
NCOA3 inh: 87.2; NCOA1 inh: 85.2; NR5A2 inv ag: 79.3

How did OC1(c2cccc(C(F)(F)F)c2)CCN(c2ncnc3c2[nH]c2ccc(F)cc23)CC1 do in these assays?
NR2F2 inh: 46.8; NCOA3 inh: inactive; NCOA1 inh: inactive; NR5A2 inv ag: inactive; GalR3 antag: inactive; SRC2 inh: inactive

What do the screens show for `COc1ccc(-c2n(CC(=O)OC3CC(C)CCC3C(C)C)c3ccccc3[n+]2C)cc1` (stereo unspecified)?
NR2F2 inh: inactive; NCOA3 inh: 69.8; NCOA1 inh: inactive; NR5A2 inv ag: inactive; GalR3 antag: inactive; SRC2 inh: inactive

Results for O=C(CCCC(=O)c1ccc(O)cc1)c1ccc(O)cc1 ?
NR2F2 inh: inactive; NCOA3 inh: inactive; NCOA1 inh: inactive; NR5A2 inv ag: inactive; GalR3 antag: inactive; SRC2 inh: inactive

Results for Cc1cnc(NC(=O)CCNC(=O)c2ccccc2Cl)s1 ?
NR2F2 inh: inactive; NCOA3 inh: inactive; NCOA1 inh: inactive; NR5A2 inv ag: inactive; GalR3 antag: inactive; SRC2 inh: inactive

What do the screens show for `CC(=O)n1cc(N(C(=O)CCl)c2ccc(C)cc2)c2ccccc21`?
NR2F2 inh: inactive; NCOA3 inh: inactive; NCOA1 inh: inactive; NR5A2 inv ag: inactive; GalR3 antag: inactive; SRC2 inh: 60.5

What do the screens show for `C=CC[n+]1c(-c2ccc(OC)cc2)csc1NNC(=O)Nc1ccccc1`?
NR2F2 inh: inactive; NCOA3 inh: inactive; NCOA1 inh: inactive; NR5A2 inv ag: inactive; GalR3 antag: inactive; SRC2 inh: inactive

How did COc1cc([C@@H]2c3cc4c(cc3[C@@H](O[C@@H]3O[C@@H]5CO[C@@H](C)O[C@H]5[C@H](O)[C@H]3O)[C@H]3COC(=O)[C@H]23)OCO4)cc(OC)c1O do in these assays?
NR2F2 inh: inactive; NCOA3 inh: 65; NCOA1 inh: 80; NR5A2 inv ag: inactive; GalR3 antag: inactive; SRC2 inh: inactive

What do the screens show for `Cc1cn([C@@H](CCCCNC(=O)OC(C)(C)C)C(=O)NCCCCCCCCCCC(=O)N2CCN(C(=O)OC(C)(C)C)CC2)nn1`?
NCOA3 inh: 64; NCOA1 inh: inactive; NR5A2 inv ag: inactive

How did C=CCN1[C@H](C)COc2cccc(F)c2S1(=O)=O do in these assays?
NR2F2 inh: inactive; SRC2 inh: inactive

Results for CCN(CC)CCNc1ccc(C)c2sc3ccc(O)cc3c(=O)c12 ?
NR2F2 inh: inactive; NCOA3 inh: 64; NCOA1 inh: 63; NR5A2 inv ag: inactive; GalR3 antag: inactive; SRC2 inh: inactive

How did CCOC(=O)/C(=C\c1ccc(Cl)cc1)c1nc2sc(C)c(C)c2c(=O)[nH]1 do in these assays?
NR2F2 inh: inactive; NCOA3 inh: inactive; NCOA1 inh: inactive; NR5A2 inv ag: inactive; GalR3 antag: 13.5; SRC2 inh: inactive

How did CC(C)NC(=O)N[C@H]1C[C@@H]2O[C@@H](CO)CC[C@@H]2O[C@@H]1CCc1ccc(-c2ccc(F)cc2)cc1 do in these assays?
NR2F2 inh: inactive; SRC2 inh: inactive

Results for CCOc1ccc(C(=O)C(CCC(CN(C)C)C(=O)c2ccc(OCC)cc2)CN(C)C)cc1 (stereo unspecified) ?
NR2F2 inh: inactive; NCOA3 inh: inactive; NCOA1 inh: inactive; NR5A2 inv ag: 88; GalR3 antag: inactive; SRC2 inh: inactive

How did C[N+]1=C2N[C@@H](c3ccccc3)CC(=O)N2/C(=C\c2ccccc2)[C@@H]1Cc1ccccc1 do in these assays?
NR2F2 inh: inactive

What do the screens show for `Cc1sc2ncnc(N/N=C/c3cccc(O)c3)c2c1C`?
NR2F2 inh: inactive; NCOA3 inh: inactive; NCOA1 inh: inactive; NR5A2 inv ag: inactive; GalR3 antag: inactive; SRC2 inh: inactive

What do the screens show for `CC(=O)Nc1ccc(Br)c2ccccc12`?
NR2F2 inh: inactive; NCOA3 inh: inactive; NCOA1 inh: inactive; NR5A2 inv ag: inactive; GalR3 antag: inactive; SRC2 inh: inactive

Results for O=C(NC1CCCCC1)C(c1cccnc1)N(C(=O)CCl)c1cccc(Cl)c1 (stereo unspecified) ?
NR2F2 inh: inactive; NCOA3 inh: 69; NCOA1 inh: inactive; NR5A2 inv ag: inactive; GalR3 antag: inactive; SRC2 inh: 57

What do the screens show for `O=C(NCc1ccccc1)[C@]1(C(F)(F)F)C[C@H](CCc2ccccc2)CCCO1`?
NR2F2 inh: inactive; NCOA3 inh: inactive; NCOA1 inh: inactive; NR5A2 inv ag: inactive; GalR3 antag: inactive; SRC2 inh: inactive

How did CCOC(=O)CC[C@@]1(C(=O)OCC)C[C@@H](CC(=O)NCc2ccc(C)o2)C(=O)N2CCCC=C21 do in these assays?
NR2F2 inh: inactive; SRC2 inh: inactive

Source: PubChem (The Scripps Research Institute Molecular Screening Center)
